Measured values from ChEMBL document CHEMBL3988442, “University of Dundee, Small-Polar-MMV Screening Library” (2021).

The compounds below were run against T1, Aspartate--tRNA(Asp/Asn) ligase (Mycobacterium tuberculosis (strain ATCC 25618 / H37Rv)) (UniProt P9WFW3) (assay: Assay for Asp RNA synthetase-1 from Mycobacterium tuberculosis). Settings: 30 µM.
T1 sequence (whole entry): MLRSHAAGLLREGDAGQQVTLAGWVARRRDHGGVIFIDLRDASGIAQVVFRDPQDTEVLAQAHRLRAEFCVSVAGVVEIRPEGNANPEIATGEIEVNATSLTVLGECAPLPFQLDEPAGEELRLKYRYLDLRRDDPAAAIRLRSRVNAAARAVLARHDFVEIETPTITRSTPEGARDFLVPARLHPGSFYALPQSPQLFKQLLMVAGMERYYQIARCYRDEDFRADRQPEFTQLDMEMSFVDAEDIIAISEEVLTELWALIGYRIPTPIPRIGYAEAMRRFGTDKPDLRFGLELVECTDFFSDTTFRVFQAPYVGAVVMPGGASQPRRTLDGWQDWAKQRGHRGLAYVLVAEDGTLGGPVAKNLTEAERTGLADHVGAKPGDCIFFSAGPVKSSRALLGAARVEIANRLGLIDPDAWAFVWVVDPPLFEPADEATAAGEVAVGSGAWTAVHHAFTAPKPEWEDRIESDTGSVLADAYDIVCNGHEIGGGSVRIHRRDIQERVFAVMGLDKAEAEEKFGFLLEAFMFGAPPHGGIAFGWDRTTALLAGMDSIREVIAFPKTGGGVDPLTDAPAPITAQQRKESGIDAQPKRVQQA
Type: functional
Parameters: scale not given: in the data most compounds retested in dose-response had high values

Structure (SMILES) | Percent Effect [%]
CCOc1nc2cccnc2n(CC(=O)NCCOC)c1=O | -2.81
COCCCNc1nccc(-c2c[nH][nH]c2=O)n1 | 6.51
Cc1cc(C)cc(NS(=O)(=O)c2cc3c(c(C(=O)O)c2)OCCO3)c1 | 3.19
O=C1CC(c2ccncc2)C2(CCN(CCO)CC2)N1 (stereo not given) | -1.48
CCCNC(=O)CN1CCC(C(=O)Nc2cnn(CC)c2)CC1 | 0.927
CC(C)(C)c1cn2nc(N3CCC[C@@H]3CO)sc2n1 | -3.63
CCc1noc(C)c1C(=O)N1CCCC1c1c(C)nn(C)c1OC (stereo not given) | -3.25
CCOc1cccc2c1OCC(C(=O)NS(=O)(=O)Cc1ccccc1)=C2 | -0.211
CCn1cc(CN(C)S(=O)(=O)c2ccc(Cl)cc2)cn1 | -1.31
CCc1nc(CN(Cc2cccs2)CC2CCCO2)no1 (stereo not given) | 2.75
COc1ccccc1CNC(=O)N1CCCC(c2nncn2C)C1 (stereo not given) | -4.33
CCOCC1CN(S(C)(=O)=O)Cc2cnn(C)c21 (stereo not given) | -0.204
CC(Cc1ccco1)NC(=O)Nc1ccc(S(C)(=O)=O)nc1 (stereo not given) | 1.12
CNC(=O)C1(CCCc2ccncc2)CCCN1 (stereo not given) | 4.78
Cc1nn(-c2ccccc2)nc1C(=O)N1CCCC1c1cnn(C)c1 (stereo not given) | 2.1
CCn1cc(NC(=O)NCc2ccc(CN3CCOCC3)cc2)cn1 | 3.24
CCCN(C(=O)COC)c1nc2c(s1)CCc1c-2cnn1C | -1.78
CNC(=O)C1CCN(C(=O)c2ccn(-c3ccc(F)cc3)n2)CC1 | 3.5
CCCC(=O)N1CCC(O)(Cn2c(CC)nc3ccccc3c2=O)CC1 | 0.164
CN1CC(=O)N(c2ccsc2)CC12CCN(C(=O)c1ccccc1)C2 (stereo not given) | 2.85
